PAX8 inh HTS – inhibitors of PAX8-driven TPO luciferase reporter, primary screen, RMG-I cells, single concentration. inhibition, % at 12.6 µM. 360,000 compounds, 1.2% hits. AID 652154, 2013. SteadyGlo, 24 h;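 active means mean replicate inhibition at least 60% with every replicate also reaching 60%; inconclusive means only one of the two criteria is met; inactive means mean below 60% and not all replicates reaching 60%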;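 further: luciferase light reporting Pax8 driven TPO promoter activity; plate controls were median of neutral control wells for no effect and mitoxantrone controls for full effect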
EWS-Fli inh – EWS/Fli-driven NR0B1 reporter inhibitors, primary screen, A673 cells, NR0B1 luciferase, luminescence, MLPCN library; viability-normalised; inhibition, % at 12.6 µM; 350,000 compounds, 0.67% hits;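 active means mean inhibition of at least 50% after viability correction, with every replicate also passing that limit; inconclusive means mean reaches 50% but only one of two replicates passes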;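 further: firefly luciferase signal divided by Alamar Blue viability fluorescence both relative to DMSO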
MITF TRPM1 inh – inhibitors of MITF-dependent TRPM1 promoter reporter, primary screen, cell-based, SK-MEL-5, single point, luciferase. SK-MEL-5 TRPM1 promoter luciferase, 24 h. inhibition, % at 12.5 µM. 330,000 compounds, 0.83% hits;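 active means mean inhibition across replicates of 60% or more, whatever share of single replicates reaches that level; inconclusive means some that reach 60%, reason not given; inactive means mean inhibition across replicates below 60%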
Wnt act – Wnt/beta-catenin pathway activators, primary screen, cell-based, plate reader, single point; Wnt/beta-catenin reporter cell assay, activator; activation, % at 9.35 µM; 300,000 compounds, 1.2% hits; in the data active means activation above about 30%, passing the limit was not always enough; inconclusive means no clear call, values can overlap the other calls;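 further: 0% = neutral control wells and 100% = positive control wells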
MITF act – activators of MITF-driven TRPM1 promoter reporter, primary screen, cell-based, SK-MEL-5, luciferase, single point. activation, % at 12.5 µM. SK-MEL-5 TRPM1-promoter luciferase, 24 h; % of positive control, neutral wells = 0. AID 588334, 2011. 300,000 compounds, 0.75% hits;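 active means mean activation of at least 80% with every replicate also reaching 80%; inconclusive means mean reaches 80% but some replicate falls short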;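 further: 0% = neutral control wells and 100% = parthenolide positive control wells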
esBAF inh – Bmi1 luciferase reporter increase in mESCs, primary screen, esBAF inhibitor project, mouse ES cells, Bmi1 luciferase knock-in, single point; 24 h; 100% = twice the neutral-well signal; reporter increase, % at 12.5 µM; 350,000 compounds, 2% hits; AID 602393, 2012; in the data active means activation above about 40%; inconclusive means no clear call, values can overlap the other calls;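 further: 0% = median of the plate's neutral control wells and 100% = double that signal; a rise in the Bmi1 reporter signal indicates esBAF inhibition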
* = called active by the depositor; ? = inconclusive; / = not tested or not shown. Most compounds without a hit are left out; they make up all but 4% or so of the library.

SMILES	PAX8 inh HTS	EWS-Fli inh	MITF TRPM1 inh	Wnt act	MITF act	esBAF inh
Cc1ccc(C2(C)NC(=O)N(CC(=O)Nc3ccc(-c4nc5ccc(C)cc5s4)cc3)C2=O)cc1 (stereo not drawn)	-144	-73	-58	38*	59	/
CCOC(=O)CSc1nc2ccc(C)cc2cc1C#N	/	-93	-131	-1	134*	71*
COc1ccccc1S(=O)(=O)N1CC[C@H]2[C@H](CO)Nc3ccc(-c4ccccc4F)cc3[C@H]21	-38	3	/	/	/	3
Cc1ccccc1/C(N)=N/OC(=O)/C=C/c1ccccc1	-241	/	-58	77*	58	38
COc1cc(CO)ccc1OCc1ccc(Cl)nc1	-121	-73	-56	36*	/	57*
CC(C)NC(=O)N(C)C[C@@H]1Oc2ncc(C#Cc3ccccc3F)cc2C(=O)N([C@@H](C)CO)C[C@H]1C	/	3	/	/	/	5
CCN(CC)CC(C)(C)C(=O)/C=C/c1ccc(/C=C/C(=O)C(C)(C)CN(CC)CC)cc1	123*	71*	93*	-6	-93	/
CCOC(=O)C1=CC[C@@H](c2ccc3ccccc3n2)[C@@H]1C(=O)c1ccccc1	6	-3	/	/	/	/
CC(NC(=O)c1sc2ccccc2c1Cl)C1CCCO1 (stereo not drawn)	-86	/	-122	28	126*	/
COc1ccc(-c2onc3ccc(Br)cc23)cc1	-15	/	-20	2	23	/
COCC(=O)N1CC2(CN[C@H](CO)c3c2c2ccc(OC)cc2n3C)C1	/	-10	/	/	/	/
COc1ccc(CN(C)C[C@@H]2OCCCC[C@H](C)Oc3ccc(NC(=O)Nc4ccc(C(F)(F)F)cc4)cc3C(=O)N([C@H](C)CO)C[C@@H]2C)cc1	108*	71*	/	/	/	-86
CC(=O)c1cccc(NC(=O)c2cc(-c3ccco3)on2)c1	12	-59	-33	1	30	23
O=C(O)c1c2c(nc3ccccc13)/C(=C/c1ccc(OC(F)F)cc1)CCC2	-88	-26	-25	9	27	59*
C[C@H](CO)N1C[C@H](C)[C@H](CN(C)S(=O)(=O)c2ccc(Cl)cc2)OCCCC[C@H](C)Oc2ccc(N(C)C)cc2C1=O	54	-5	/	/	/	-5
O=C(N/N=C/c1sc(N2CCOCC2)nc1-c1ccccc1)c1ccccc1O	-1	/	6	-8	2	/
O=c1cc(-c2ccccc2)c2c(O)cc(O)cc2o1	-38	10	-7	0	4	4
COc1ccc(S(=O)(=O)N2CCC(C)CC2)cc1OC	-19	-6	3	-4	/	-4
C[C@H]1CN([C@@H](C)CO)C(=O)Cc2cc(NS(=O)(=O)c3ccccc3)ccc2O[C@H]1CN(C)Cc1ccc(-c2ccccc2)cc1	9	-7	/	/	/	0
Nc1[nH]n(-c2ccccc2)c(=O)c1N=Nc1ccc2c(c1)OCCO2	-63	21	-57	34*	61	-7
CC=Cc1ccc2n(c1=O)C[C@H]1[C@H](CO)[C@@H](C(=O)N3CCCCC3)[C@@H]2N1C(=O)C1CCC1 (mixture of isomers)	/	0	/	/	/	-2
O=C(C[C@@H]1C[C@@H]2c3cc(NC(=O)c4cccnc4)ccc3O[C@@H]2[C@@H](CO)O1)NCC1CC1	-22	1	/	/	/	1
CCCCN1C(=N)N([C@@H](CN2CCC[C@H]2CN2C(N)=NC[C@@H]2Cc2ccccc2)C(C)C)C[C@H]1Cc1ccccc1	63*	7	7	-3	-3	4
O=C(C[C@@H]1C=C[C@H](NC(=O)c2ccncc2)[C@H](CO)O1)Nc1ccc(-c2ccccc2)cc1	-7	1	/	/	/	7
O=[N+]([O-])c1ccc2oc(C3CCCCC3)nc2c1	-75	-79	-76	19	79	44*
SMILES	PAX8 inh HTS	EWS-Fli inh	MITF TRPM1 inh	Wnt act	MITF act	esBAF inh
Cc1ccc(-c2cn3c(=O)cc(C)[nH]c3n2)cc1	-167	/	-56	45*	61	?
COc1cc(NC(=O)c2ccc3c(c2)OCO3)c2ncccc2c1	/	/	-20	/	15	?
COc1cccc(NC(=O)N2C[C@H](O)COC[C@H]3O[C@@H](CC(=O)N(C)C)CC[C@@H]32)c1	-4	-1	/	/	/	-2
CCOC(=O)c1cnc2ccc(C(=O)OC)cc2c1Nc1ccc(C(=O)O)cc1	104*	8	9	1	-6	/
CN1C(=O)c2cc(NC(=O)Nc3ccccc3)ccc2OC[C@H]2O[C@H](CC(=O)O)CC[C@H]21	4	-9	/	/	/	0
COc1cccc(N2CCN(c3ncccn3)CC2)c1	/	/	-57	/	64	43*
O=C(COc1ccccc1C(=O)NCc1ccccc1)Nc1ccccc1	-7	15	-2	-4	3	2
COC(=O)c1ccc(NC(=O)c2cccc(OC)c2)cc1	-199	/	-59	0	60	47*
C[C@@H]1CN([C@@H](C)CO)C(=O)c2cccc(NS(=O)(=O)c3ccc(F)cc3)c2O[C@@H]1CN(C)S(=O)(=O)c1ccccc1	13	-3	/	/	/	1
O=C(N[C@H]1CC[C@H](CC(=O)N2CCCCC2)O[C@H]1CO)c1ccc2c(c1)OCO2	-2	-2	/	/	/	0
CCC(=O)Nc1ccc2c(c1)C(=O)N(C)C[C@@H](OC)[C@@H](C)CN(C(=O)CN(C)C)[C@H](C)CO2	/	-6	/	/	/	-2
Cc1ccccc1NC(=O)/C(C#N)=C/c1ccc[nH]1	-48	-48	-11	9	10	24
C[C@H](CO)N1C[C@H](C)[C@H](CN(C)C(=O)Nc2ccc3c(c2)OCO3)OCCCC[C@H](C)Oc2ccc(NS(=O)(=O)c3ccccc3)cc2C1=O	18	-6	/	/	/	8
Cc1ccc(C(=O)c2cccc(N)c2)cc1C	1	?	66*	-5	-64	-49
COc1ccc(CCN=C(N)C(C)c2ccccc2)cc1OC (stereo not drawn)	13	-3	10	0	-7	-9
COc1cccc(CN2[C@@H]3CNC[C@H]2C3c2ccc(-c3ccc(C)cc3)cc2)c1 (stereo partly drawn)	9	14	/	/	/	/
COc1ccc2c3c(n(C)c2c1)[C@@H](CO)N(C(=O)CN(C)C)CC31CN(Cc2nccs2)C1	/	-3	/	/	/	/
COc1ccc2c3c(n(C)c2c1)[C@@H](CO)N(Cc1ccccc1OC)CC31CCN(C)CC1	/	-11	/	/	/	/
O=C(Nc1nnc([C@@H]2C[C@H](O)[C@@H](CO)O2)s1)Nc1ccccc1F	-140	-39	/	39*	/	6
O=C(Nc1cccc(S(=O)(=O)N2CCOCC2)c1)c1ccc(Cl)nc1	25	-73	14	-2	-15	4
